Compound activity: PubChem BioAssay, National Center for Advancing Translational Sciences (NCATS)
Only some compounds are listed: those with a hit (about 1.2% of all), similar ones and a draw of the others.
RXFP1 ag: activates the human relaxin receptor RXFP1; Potency, µM (doses to about 57.5 µM), inactives show top-dose activation, actives largely listed as activators; Q9HBX9; 0.3% of 370,000 active; HEK293T-RXFP1 cAMP TR-FRET, 30 min; response scale: percent of porcine relaxin response, buffer zero; active means well fitted activation curve with a large enough effect; inconclusive means small, poorly fitted or top-dose-only effect; further: potency means the concentration at half of the fitted maximal effect; on the % scale 0 is the no-effect control and ±100 the full control effect; nearly all actives have a fitted effect of over 60% in size
Target sequence (Q9HBX9 whole entry, looked up): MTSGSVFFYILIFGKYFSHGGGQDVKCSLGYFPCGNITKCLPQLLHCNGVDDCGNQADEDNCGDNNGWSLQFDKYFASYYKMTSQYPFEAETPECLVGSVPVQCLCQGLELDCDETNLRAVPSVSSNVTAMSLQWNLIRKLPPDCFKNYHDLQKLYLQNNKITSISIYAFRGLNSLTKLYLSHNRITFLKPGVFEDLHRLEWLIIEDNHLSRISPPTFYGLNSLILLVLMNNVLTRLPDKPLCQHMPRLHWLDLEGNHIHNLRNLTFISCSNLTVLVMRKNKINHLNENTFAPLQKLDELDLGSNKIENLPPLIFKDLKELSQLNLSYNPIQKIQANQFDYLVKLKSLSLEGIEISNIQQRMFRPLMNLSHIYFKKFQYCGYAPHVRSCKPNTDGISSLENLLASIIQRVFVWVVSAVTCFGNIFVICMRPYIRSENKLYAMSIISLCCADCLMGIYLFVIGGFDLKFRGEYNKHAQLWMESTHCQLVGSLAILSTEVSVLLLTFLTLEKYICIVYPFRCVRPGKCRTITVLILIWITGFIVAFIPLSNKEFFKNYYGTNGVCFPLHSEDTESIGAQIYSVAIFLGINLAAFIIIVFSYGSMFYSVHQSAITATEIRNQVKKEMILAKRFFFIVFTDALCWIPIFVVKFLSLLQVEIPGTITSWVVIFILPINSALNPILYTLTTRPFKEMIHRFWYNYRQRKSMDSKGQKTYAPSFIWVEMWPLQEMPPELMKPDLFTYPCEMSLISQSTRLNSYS
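HEK293 cells stably expressing RXFP1, treated 30 min at 37C with compounds plus PDE4 inhibitor Ro 20174; cAMP measured by HTRF TR-FRET. Normalized to buffer and 29 nM porcine relaxin; EC50 by Hill fit.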
pAkt inh: inhibitors of Akt phosphorylation; Neuro2A IGF-stimulated pAkt S473 HTRF, 20 min; active compounds read low; activity change, % for hits at 50 µM; 0.32% of 360,000 active; AID 651550; in the data active means activity change below about -80%; inconclusive means mostly about -51% to -80%; further: on the % scale 0 is the no-effect control and ±100 the full control effect
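Single-point screen (50 µM final compound) in Neuro2A cells stimulated 20 min with 6 nM IGF at 37 deg C. After lysis, Ser473-phosphorylated Akt read by HTRF (ex 330 nm, em 615/665 nm) as the 665/615 ratio.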
gsp antag: antagonizes gsp, the McCune-Albright syndrome mutation; Potency, µM (doses to about 76.9 µM), without a hit: top-dose activity change, negative = inhibition, most hits filed as inhibitors; 0.4% of 340,000 active; gsp-mutant cells, cAMP HTRF, 30 min; calls by dose curve; cell line not stated here;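 further: intracellular cAMP measured with PDE inhibitor Ro 20-1724 present during compound exposure; potency means the concentration at half of the fitted maximal effect; on the % scale 0 is the no-effect control and ±100 the full control effect; nearly all actives have a fitted effect of over 65% in size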
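Cells in G418 medium, seeded 16-24 h, 37C; buffer exchange to DPBS + 1 mM CaCl2, 0.5 mM MgCl2, 0.05% BSA; cpds in DMSO + […] (300 uM stock), 30 min 37C; HTRF cAMP detection.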
RXFP1 antag: antagonists of human relaxin receptor RXFP1; activity change, negative = inhibition, % at 57.5 µM; AID 1259400; 0.59% of 350,000 active; HEK293-RXFP1, relaxin-stimulated cAMP HTRF, 30 min; active compounds read low;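 active means activity change of -60% or lower, but not beyond a set lower limit; inconclusive means change between -60% and -40%, or beyond the set limit; inactive means change above -40%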; further: on the % scale 0 is the no-effect control and ±100 the full control effect
gsp agonist: agonists of gsp mutant (McCune-Albright syndrome); gsp mutant cells, cAMP HTRF, 30 min; 0.13% of 340,000 active; Potency, µM (highest dose often 76.9 µM), inactives show at the top dose activation (cAMP increase), most hits filed as activators; active means well fitted activation curve with a large enough effect; inconclusive means small, poorly fitted or top-dose-only effect, or another doubt; inactive means no such curve, though single readings can be large or run the other way; cell line not stated here;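 further: phosphodiesterase inhibitor Ro 20-1724 added with compounds to block cAMP breakdown; potency means the concentration at half of the fitted maximal effect; nearly all actives have a fitted effect of over 60% in size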
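Cells in DMEM/10% FBS with G418 were pretreated with compounds in DMSO plus […] (300 uM stock) for 30 min at 37C. cAMP was measured by HTRF (cAMP-d2 plus anti-cAMP antibody-K) after 30 min at room temperature.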
Active calls of the source: *; i = inactive; u = inconclusive; x = not tested or not shown; [ ] = dose if it differs, or a comment.

SMILES | RXFP1 ag | pAkt inh | gsp antag | RXFP1 antag | gsp agonist
COC(=O)[C@H]1[C@H]2C[C@@H]3c4[nH]c5cc(OC)ccc5c4CCN3C[C@H]2C[C@@H](OC(=O)/C=C/c2ccc(O)c(OC)c2)[C@@H]1OC | x | x | x | -15.7 | x
Cc1c(NC(=O)c2ccc(Br)o2)cccc1-c1nc2ccccc2o1 | 18.9% | x | x | x | x
CCSc1nnc(NC(=O)c2ccc3ccccc3n2)s1 | 0.3% | -94.7%* | -0.2% | u | -22.4%
O=C(c1ccc2c(c1)CCN2S(=O)(=O)c1ccc(Cl)cc1)N1CCN(c2ccccc2F)CC1 | 3.5% | x | x | -0.5 | x
COc1ccc(OCC(O)Cn2c(=N)n(CCN3CCCCC3)c3ccccc32)cc1 (configuration not stated) | 0.0% | i | 11.5% | 2.4 | 5.5%
CCOc1ccc(S(=O)(=O)N(CC)CC)cc1NC(=O)CSCc1c(C)noc1C | 16.8% | i | 0.6% | 10.1 | 10µM*
Cc1cccc(C)c1-n1cccc1/C=C1/C(=N)N2C(=NC1=O)SN=C2S(C)(=O)=O | -1.5% | i | u | -107.8* | 5.1%[15.4 µM]
Cc1ccc(C(=O)Nc2nc(=O)n(C(=O)CC(C)C)s2)cc1 | -0.3% | i | -34.6% | -18.5 | -13.4%
COc1ccc(/C=C2\SC(=S)N(NS(=O)(=O)c3ccccc3)C2=O)c(OC)c1 | 3.6% | i | u | -68.2* | -155.1%
COc1ccc(CNC(=O)c2cc3cccc4c3n2CC(C)S4)cc1OC (configuration not stated) | 19.6% | x | x | -24.3 | x
CCOC(=O)N1CCN(Cc2nc3cc(NC(=O)c4ccc([N+](=O)[O-])cc4)ccc3n2C(C)C)CC1 | 1.1% | x | x | -1.7 | x
O=c1[nH]c(=O)n(Cc2ccc(Oc3ccccc3)cc2)cc1Br | 3.5% | x | x | x | x
CCOC(=O)c1cc(C)n(CC2CCC(C(=O)Nc3ccccc3OC)CC2)c1C (configuration not stated) | 0.0% | x | x | -1.8 | x
COc1cc(OCc2ccccc2)c2c(CCC(=O)O)cc(=O)oc2c1 | x | i | -11.0% | 4.5 | 26.8%
COC(=O)c1cc2c(=O)c3ccccc3oc2nc1/C=C/N(C)C | 4.4% | i | 35.5µM* | -18.3 | -7.2%[15.4 µM]
Cc1cc(C#N)c2ccccc2n1 | 2.9% | -108.8%* | 10.6% | 4.1 | u
CN(C)C(=S)Nc1cccc(-c2n[nH]c(=S)o2)c1 | 20.1% | i | -0.1% | -3.6 | 6.7%[15.4 µM]
O=C1/C(=C/c2ccncc2)SC(=S)N1Cc1ccccc1 | -1.4% | i | -14.8% | -98.8* | 5.6%[15.4 µM]
Cc1nnc(Sc2cc(NCCCO)c([N+](=O)[O-])c3nonc23)s1 | 25.1% | i | -25.4% | -68.2* | -1.0%[15.4 µM]
COc1ccc(N2CCN(C(CNC(=O)c3ccc(C)cc3)c3ccc4c(c3)OCO4)CC2)cc1 (configuration not stated) | -0.3% | x | x | -3.2 | x
Cn1cccc1C(=O)NC(=O)COC(=O)c1ccc(S(C)(=O)=O)c([N+](=O)[O-])c1 | x | i | 10.4% | u | 20.8%
CN(C(=O)CSc1ncnc2sc3c(c12)CCCC3)C1CCS(=O)(=O)C1 (configuration not stated) | x | i | -4.3% | 11.9 | 11.2µM*
NC(=O)c1ccsc1NC(=O)CN1CCN(S(=O)(=O)c2ccccc2C(F)(F)F)CC1 | x | i | 50.1µM* | u | 15.1%
COc1ccc(C2c3c(-c4ccccc4O)n[nH]c3C(=O)N2Cc2ccco2)cc1 (configuration not stated) | 1.1% | i | -7.3% | -28.0 | 0.1%[15.4 µM]
OC(CNC1CCCc2ccccc21)COc1c(Cl)cccc1Cl (configuration not stated) | -1.2% | i | 8.9% | -63.1* | 0.0%
SMILES | RXFP1 ag | pAkt inh | gsp antag | RXFP1 antag | gsp agonist
COCCCn1c(=N)c(C(=O)NCc2cccnc2)cc2c(=O)n3cccc(C)c3nc21 | u | x | x | 0.0 | x
CCc1ccc(NC(=O)CCC(=O)c2ccc(C)cc2)cc1 | -2.8% | i | -12.3% | -6.7 | 32.9%
COc1cccc(-c2cc(C(=O)NCc3ccco3)c3ccccc3n2)c1 | -1.5% | i | -1.9% | -86.2* | -44.5%
O=C1NC(c2cccc3ccccc23)Nc2ccccc21 (configuration not stated) | x | i | 6.1% | -1.2 | 6.3%
COc1ccc(CCNC(=O)Cn2c(=O)n(-c3ccc(OC)c(OC)c3)c(=O)c3ccccc32)cc1OC | 5.5% | x | x | x | x
CN(C)C(=S)c1ccc2ccccc2n1 | 0.2% | -119.6%* | 2.3% | -9.3 | u
CCc1ccc(CCOc2ccc(CC3SC(=O)NC3=O)cc2)nc1 (configuration not stated) | x | i | -20.6% | u | x
CCc1ccc(NC(=O)CC2C(=O)N(c3cccc(OC)c3)C(=O)N2Cc2ccco2)cc1 (configuration not stated) | 1.9% | x | x | 9.1 | x
COc1cccc(N2CCN(c3ncnc4c3cnn4-c3ccc(C)cc3C)CC2)c1 | 2.3% | i | 7.94µM* | x | 2.2%
COc1ccc(-c2nnc(SCC(=O)OC3CCCCC3)o2)cc1OC | 0.2% | -117.1%* | u | -18.7 | 8.0%
CCOc1ccc(NC(=O)CCS(=O)(=O)c2cc3c4c(c2)CCN4C(=O)CC3)cc1 | 0.6% | x | x | x | x
Cc1cccc(C)c1OC(=O)CSc1nnc(CNC(=O)c2ccccc2)o1 | -7.2% | x | x | 4.1 | x
Cc1ccc(C)c(N2CCN(C(=O)c3cc4c(C)nc5ccccc5c4o3)CC2)c1 | 0.4% | i | u | -5.5 | 23.0%
CC(C)(C)c1cc(=O)n2c(C#N)c(C#N)nc2[nH]1 | 7.4% | -89.2%* | -14.9% | -7.3 | 15.7%
CCOC(=O)c1cccc(NC(=O)CCc2nnc3ccc(N4CCCCC4)nn23)c1 | 8.6% | i | -9.9% | 24.5 | 35.5µM*
COc1ccc(C(c2c(O)cc(C)n(Cc3ccco3)c2=O)N2CCN(c3ccccc3)CC2)cc1 (configuration not stated) | 2.9% | x | x | -26.5 | x
CCOC(=O)C1CCN(C(=O)CN2C(=O)CSc3ccc(S(=O)(=O)N4CCOCC4)cc32)CC1 | 21.3% | i | 5.5% | 10.5 | 3.55µM*
O=C(COc1ccc2c(c1)OCO2)Nc1ccc2c(c1)oc1ccccc12 | -2.6% | -96.1%* | 1.9% | -22.7 | -24.9%
CCOc1cc(-c2ccc(OC(=O)c3ccc(Cl)cc3)c(OC)c2)cc(=O)c2c(C)oc(C)c12 | -0.2% | x | x | -62.7* | x
O=C(O)c1ccccc1NN=Cc1ccccc1 | x | i | 25.1µM* | u | 27.6%
Cc1ccc(OCCCSc2nc(-c3ccc(C(C)(C)C)cc3)nc3cc(=O)[nH]n23)cc1C | 0.2% | x | x | -11.9 | x
COc1ccc(-c2nnc(SCC(=O)Nc3cccc(C(F)(F)F)c3)nc2-c2ccc(OC)cc2)cc1 | -0.9% | x | x | -16.8 | x
Cc1nc2n(c(=O)c1CCN1CCC(C(=O)c3ccc(F)cc3)CC1)CCS2 | x | x | x | 44.0 | x
Clc1ccc(CN2CCc3c([nH]c4ccccc34)C2)cc1Cl | 0.5% | i | -1.4% | -64.3* | -58.8%
COCCCNC(=S)N1CCN(c2nc(-c3ccccc3)cs2)CC1 | 0.1% | i | 31.6µM* | -0.1 | u
